From PubChem BioAssay (NCATS)
A number with no mark means an inactive call. For some of these results: Entries with a potency or affinity are not part of this list. Calls of active or inactive are those of the source. How the calls were made is not given here.

Assays:
[1] = Ebola virus entry assay, green fluorescence channel
[2] = Ebola virus entry assay, blue channel fluorescence
[3] = Ebola virus entry assay, green channel fluorescence
[4] = Ebola virus entry assay, reporter ratio channel; AC50: Channel type: primary unless noted; outcome: Channel type: primary unless noted
[5] = Ebola virus entry assay, blue channel (ratio component)
Wherever efficacy is given: 0% is about no effect.

| Structure (SMILES) | efficacy [1] | outcome [2] | outcome [3] | outcome [4] | outcome [5] | AC50 [2] |
| --- | --- | --- | --- | --- | --- | --- |
| CN1C[C@@H]2C[C@H]1CN2c1cc2c(cc1F)c(=O)c(C(=O)O)cn2C1CC1 | 18.4% | inactive | inactive | inactive | inactive |  |
| O=C(O)c1c(O)c(-c2ccccc2)nc2ccccc12 | 18% | inactive | inactive | inactive | inactive |  |
| CC(=O)Nc1ccc(OCC(O)CNC(C)C)cc1 (stereo not drawn) | -28.6% | inactive | inactive | inactive | inactive |  |
| Cc1onc(-c2c(Cl)cccc2Cl)c1C(=O)Cl | -15.7% | inactive | inactive | inactive | inactive |  |
| Nc1ncnc(Nc2ccccc2)n1 | -14.2% | inactive | inactive | inactive | inactive |  |
| COc1c2occc2cc2ccc(=O)oc12 | -15% | inactive | inactive | inactive | inactive |  |
| CC(C(=O)O)c1ccc2c(c1)CC(=O)c1ccccc1S2 (stereo not drawn) | 23.3% | inactive | inactive | inactive | inactive |  |
| N=C(N)N | 19.5% | inactive | inactive | inactive | inactive |  |
| NS(=O)(=O)c1ccc(NC(=O)CCC(=O)O)cc1 | 9.25% | inactive | inactive | inactive | inactive |  |
| COC(=O)C1=C(C)NC(C)=C(C(=O)OCCc2ccc(N3CCN(C(c4ccccc4)c4ccccc4)CC3)cc2)C1c1cccc([N+](=O)[O-])c1 (stereo not drawn) | -12.1% | inactive | inactive | inactive | inactive |  |
| O=C(O)Cn1c(=O)n(Cc2ccc(Br)cc2F)c(=O)c2ccc(Cl)cc21 | -18.1% | inactive | inactive | inactive | inactive |  |
| CC(C)Cn1cnc2c(N)nc3ccccc3c21 | -30.7% | inactive | inactive | inactive | inactive |  |
| CC(=O)c1ccc(OCC(=O)N2CCCCC2)cc1 | -14.3% | inactive | inactive | inactive | inactive |  |
| CNCCCCOc1ccccc1Cc1ccccc1 | 68.3% |  |  |  |  | 5.62 µM (active) |
| CC(CCc1ccc2c(c1)OCO2)NN (stereo not drawn) | 17.5% | inactive | inactive | inactive | inactive |  |
| CC(=O)O[C@@H]1CC2C3CCc4cc(OC(=O)c5ccccc5)ccc4C3CCC2(C)[C@H]1OC(C)=O (stereo partly drawn) | 11.6% | inactive | inactive | inactive | inactive |  |
| CC(=O)Oc1ccc(C)cc1 | 12.2% | inactive | inactive | inactive | inactive |  |
| CCN1CCC[C@H]1CNC(=O)c1c(O)c(Cl)cc(Cl)c1OC | -17.7% | inactive | inactive | inactive | inactive |  |
| COc1cccc(OC)c1C(=O)N[C@@H]1C(=O)N2[C@@H]1SC(C)(C)[C@@H]2C(=O)O | 19.6% | inactive | inactive | inactive | inactive |  |
| C[n+]1c2cc(N)ccc2cc2ccc(N)cc21 (tested in a mixture with another compound) | 129% |  |  |  |  |  |

| Structure (SMILES) | efficacy [1] | outcome [2] | outcome [3] | outcome [4] | outcome [5] | AC50 [2] |
| --- | --- | --- | --- | --- | --- | --- |
| O=c1cc[nH]c(=O)[nH]1 | 11.9% | inactive | inactive | inactive | inactive |  |
| CCOC(=O)C1=C(C)NC(C)=C(C(=O)OC)C1c1cccc([N+](=O)[O-])c1 (stereo not drawn) | 20.7% | inactive | inactive | inactive | inactive |  |
| CCOC(=O)c1ccc(N)cc1 | 26.1% | inactive | inactive | inactive | inactive |  |
| Cc1cccc(C)c1NC(=O)CN(CC(=O)O)CC(=O)O | -22.8% | inactive | inactive | inactive | inactive |  |
| CCN[C@H]1CN(CCCOC)S(=O)(=O)c2sc(S(N)(=O)=O)cc21 | 16.3% | inactive | inactive | inactive | inactive |  |
| Cc1cc(OI)c(C(C)C)cc1-c1cc(C(C)C)c(OI)cc1C | 13.6% | inactive | inactive | inactive | inactive |  |
| O=C(O)c1ccccc1C(=O)Nc1ccc(S(=O)(=O)Nc2nccs2)cc1 | -12.6% | inactive | inactive | inactive | inactive |  |
| Nc1ccc(S(N)(=O)=O)cc1 | -20.5% | inactive | inactive | inactive | inactive |  |
| COC(=O)c1ccc(O)cc1 | 13.3% | inactive | inactive | inactive | inactive |  |
| C[C@H]1C[C@H](O)c2ccsc2S1(=O)=O | 20.1% | inactive | inactive | inactive | inactive |  |
| CC(=O)CC/C=C(\C)CC/C=C(\C)CC/C=C(\C)CCC=C(C)C | -14.5% | inactive | inactive | inactive | inactive |  |
| Cc1onc(-c2ccccc2)c1C(=O)Cl | 6.34% | inactive | inactive | inactive | inactive |  |
| CC(C(=O)O)c1ccc(/C=C2\CCCCC2=O)cc1 (stereo not drawn) | 13.8% | inactive | inactive | inactive | inactive |  |
| Clc1ccccc1N1CCNCC1 | -17.1% | inactive | inactive | inactive | inactive |  |
| Cc1ccc(S(=O)(=O)NC(=O)NC2CCCCCCC2)cc1 | -10.6% | inactive | inactive | inactive | inactive |  |
| COc1cc(C(=O)NC2CCCNC2)cc(OC)c1OC (stereo not drawn) | -16% | inactive | inactive | inactive | inactive |  |
| COc1ccc(C2C(=O)c3ccccc3C2=O)cc1 | -26.8% | inactive | inactive | inactive | inactive |  |
| CCOC(=O)/C=C(C)/C=C/C=C(C)/C=C/c1c(C)cc(OC)c(C)c1C | 27.5% | inactive | inactive | inactive | inactive |  |
| O=C1OC(CN2CCOCC2)CN1/N=C/c1ccc([N+](=O)[O-])o1 (stereo not drawn) | 29.1% | inactive | inactive | inactive | inactive |  |
| NCCCC[C@H](N[C@@H](CCc1ccccc1)C(=O)O)C(=O)N1CCC[C@H]1C(=O)O | -19.4% | inactive | inactive | inactive | inactive |  |

| Structure (SMILES) | efficacy [1] | outcome [2] | outcome [3] | outcome [4] | outcome [5] | AC50 [2] |
| --- | --- | --- | --- | --- | --- | --- |
| CCOC(=O)c1ccc(O)cc1 | -24.8% | inactive | inactive | inactive | inactive |  |
| O=C(O)CCCCC1CCSS1 (stereo not drawn) | -16.3% | inactive | inactive | inactive | inactive |  |
| CC1(C)Oc2ccc(C#N)cc2[C@@H](N2CCCC2=O)[C@@H]1O | -10.5% | inactive | inactive | inactive | inactive |  |
| O=C(OCC1(COC(=O)c2cccnc2)CCCC(COC(=O)c2cccnc2)(COC(=O)c2cccnc2)C1O)c1cccnc1 | -19.2% | inactive | inactive | inactive | inactive |  |
| Cc1ccc2ccc(Cl)cc2n1 | 18.4% | inactive | inactive | inactive | inactive |  |
| COc1cc(/C=C/C(=O)O[C@H]2CC[C@]34C[C@]35CC[C@]3(C)[C@@H]([C@H](C)CCC=C(C)C)CC[C@@]3(C)[C@@H]5CC[C@H]4C2(C)C)ccc1O | -25.4% | inactive | inactive | inactive | inactive |  |
| CCN1CCC[C@H]1CNC(=O)c1cc(S(N)(=O)=O)ccc1OC | -21.3% | inactive | inactive | inactive | inactive |  |
| O=C1CC2(CCCC2)CC(=O)N1 | -26.6% | inactive | inactive | inactive | inactive |  |
| O=C(O)[C@@H](O)[C@H](O)[C@H](O)[C@@H](O)C(=O)O | -24.9% | inactive | inactive | inactive | inactive |  |
| CNC[C@H](O)[C@@H](O)[C@H](O)[C@H](O)CO | -10.6% | inactive | inactive | inactive | inactive |  |
| CCCCOC(=O)c1ccc(O)cc1 | -26.2% | inactive | inactive | inactive | inactive |  |
| C[C@]12C=CC(=O)C=C1CC[C@@H]1[C@@H]2C(=O)C[C@@]2(C)[C@H]1CC[C@]2(O)C(=O)CO | -19.9% | inactive | inactive | inactive | inactive |  |
| CC1(C)S[C@@H]2[C@H](NC(=O)C(c3ccccc3)S(=O)(=O)O)C(=O)N2[C@H]1C(=O)O (stereo partly drawn) | 24.6% | inactive | inactive | inactive | inactive |  |
| NS(=O)(=O)c1cc(-c2nn[nH]n2)c(NCc2cccs2)cc1Cl | -20.9% | inactive | inactive | inactive | inactive |  |
| CC(C)(C(=O)c1cccnc1)c1cccnc1 | 15.8% | inactive | inactive | inactive | inactive |  |
| COc1ccc2cccc(CCNC(C)=O)c2c1 | -16.7% | inactive | inactive | inactive | inactive |  |
| CCC(=O)c1c(O)cc(O)cc1O | 21.1% | inactive | inactive | inactive | inactive |  |
| COC(=O)c1ccc(NC(C)=O)cc1OC | 15.6% | inactive | inactive | inactive | inactive |  |
